Laboratory results: PubChem BioAssay (NCATS)
Results filed as inconclusive are left out. Values without a mark were called inactive. Activity calls are given as the source filed them. The call rests on the fitted dose curve; in most records, active means well fitted inhibition curve with a large enough effect; inconclusive means small, poorly fitted or top-dose-only effect; inactive means flat fitted curve, though single readings scatter. Numbered stars: 1 amine (or outer) side, 2 acyl side, 3 side chain; on linkers, the order of the positions; unused ones are H or OH. Bridge positions count the residues as written; N and C are the ends. Square brackets hold non-standard residues; d marks the D form. Peptide text beside a SMILES is read from it. I, II: the chains in the order shown. Actinocin(9to1) = Cc1c2oc3c(C)ccc(C(=O)[*:1])c3nc-2c(C(=O)[*:2])c(N)c1=O; NMeV = CN[C@H](C(=O)O)C(C)C; Sar = CNCC(=O)O

Assays:
HB3 = experiment: qHTS profiling for inhibitors of Plasmodium falciparum proliferation (AID 504749); conditions: P. falciparum in erythrocytes, SYBR Green DNA, 72 h; series mostly up to 28.7 µM
In short: (§1)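 Three-day growth assay of blood-stage parasites in erythrocytes (0.3% parasitemia, 2.5% hematocrit) at 37 C, 5% CO2, quantified by SYBR Green DNA staining after overnight detergent lysis.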

ICS = experiment: as above; conditions: P. falciparum in erythrocytes, SYBR Green DNA, 72 h; series mostly up to 28.7 µM
In short: as §1

N140 = experiment: as above; conditions: P. falciparum in erythrocytes, SYBR Green DNA, 72 h; series mostly up to 28.7 µM
In short: as §1

P93_24 = experiment: as above; conditions: P. falciparum in erythrocytes, SYBR Green DNA, 72 h; series mostly up to 28.7 µM
In short: as §1

P94_40 = experiment: as above; conditions: P. falciparum in erythrocytes, SYBR Green DNA, 72 h; series mostly up to 28.7 µM
In short: as §1

PAD = experiment: as above; conditions: P. falciparum in erythrocytes, SYBR Green DNA, 72 h; series mostly up to 28.7 µM
In short: as §1

TAB113 = experiment: as above; conditions: P. falciparum in erythrocytes, SYBR Green DNA, 72 h; series mostly up to 28.7 µM
In short: as §1

TAB165 = experiment: as above; conditions: P. falciparum in erythrocytes, SYBR Green DNA, 72 h; series mostly up to 28.7 µM
In short: as §1

W2 = experiment: as above; conditions: P. falciparum in erythrocytes, SYBR Green DNA, 72 h; series mostly up to 28.7 µM
In short: as §1

CRL-7250 = normal cell line; experiment: Cytotoxic Profiling of Annotated Libraries Using Quantitative High-Throughput Screening (AID 1296008); conditions: Five cell lines viability, CellTiter-Glo ATP luminescence, 48-72 h; max response: stronger effect = lower value; on max response: on the % scale 0 is the no-effect control and ±100 the full control effect
In short: (§2)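 Cytotoxicity was measured as CellTiter-Glo ATP luminescence, read after 10 min at room temperature. Compound treatment of the cells lasted 48 or 72 hr at 37 degrees Celsius in a qHTS format.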

HEK293 = experiment: as above; conditions: Five cell lines viability, CellTiter-Glo ATP luminescence, 48-72 h; max response: stronger effect = lower value
In short: as §2

KB-3-1 = experiment: as above; conditions: Five cell lines viability, CellTiter-Glo ATP luminescence, 48-72 h; max response: stronger effect = lower value
In short: as §2

NIH3T3 = experiment: as above; conditions: Five cell lines viability, CellTiter-Glo ATP luminescence, 48-72 h; max response: stronger effect = lower value
In short: as §2

PC15 = experiment: qHTS profiling for inhibitors of Plasmodium falciparum proliferation (AID 504749); conditions: P. falciparum in erythrocytes, SYBR Green DNA, 72 h; series mostly up to 28.7 µM
In short: as §1

PC26 = experiment: as above; conditions: P. falciparum in erythrocytes, SYBR Green DNA, 72 h; series mostly up to 28.7 µM
In short: as §1

SC27B = experiment: as above; conditions: P. falciparum in erythrocytes, SYBR Green DNA, 72 h; series mostly up to 28.7 µM
In short: as §1

TAB109 = experiment: as above; conditions: P. falciparum in erythrocytes, SYBR Green DNA, 72 h; series mostly up to 28.7 µM
In short: as §1

HaCat = experiment: Cytotoxic Profiling of Annotated Libraries Using Quantitative High-Throughput Screening (AID 1296008); conditions: Five cell lines viability, CellTiter-Glo ATP luminescence, 48-72 h; max response: stronger effect = lower value; on max response: on the % scale 0 is the no-effect control and ±100 the full control effect
In short: as §2

JCK = experiment: qHTS profiling for inhibitors of Plasmodium falciparum proliferation (AID 504749); conditions: P. falciparum in erythrocytes, SYBR Green DNA, 72 h; series mostly up to 28.7 µM
In short: as §1

PC49 = experiment: as above; conditions: P. falciparum in erythrocytes, SYBR Green DNA, 72 h; series mostly up to 28.7 µM
In short: as §1
Further: nearly all actives have a fitted effect of over 60% in size.
Potency means the concentration at half of the fitted maximal effect.

`CN(C)C(=S)SC(=S)N(C)C` was tested, and the Potency (HB3) was 5010 nM (active), the Potency (ICS) was 5010 nM (active) and the Potency (N140) was 11200 nM (active). The Potency (P93_24) was 8910 nM (active), the Potency (P94_40) was 11200 nM (active) and the Potency (PAD) was 5010 nM (active). For the same compound, the Potency (TAB113) was 11200 nM (active), the Potency (TAB165) was 11200 nM (active) and the Potency (W2) was 9530 nM (active). The Potency (CRL-7250) was 8410 nM (active), the Potency (HEK293) was 5960 nM (active) and the max response (KB-3-1) was 31.5%. The Potency (NIH3T3) was 2660 nM (active).

With `Cc1c2oc3c(C)ccc(C(=O)N[C@@H]4C(=O)N[C@H](C(C)C)C(=O)N5CCC[C@H]5C(=O)N(C)CC(=O)N(C)[C@@H](C(C)C)C(=O)O[C@@H]4C)c3nc-2c(C(=O)N[C@@H]2C(=O)N[C@H](C(C)C)C(=O)N3CCC[C@H]3C(=O)N(C)CC(=O)N(C)[C@@H](C(C)C)C(=O)O[C@@H]2C)c(N)c1=O` (I: T[dV]P[Sar][NMeV] / II: T[dV]P[Sar][NMeV]; ester I:1-I:C, II:1-II:C; linker I:N-II:N via Actinocin(9to1)) the Potency (HB3) was 5 nM (active), the Potency (ICS) was 2.5 nM (active) and the Potency (N140) was 3.5 nM (active). For the same compound, the Potency (P93_24) was 5 nM (active), the Potency (P94_40) was 4.5 nM (active) and the Potency (PAD) was 5 nM (active). For the same compound, the Potency (PC15) was 11.2 nM (active), the Potency (PC26) was 5.4 nM (active) and the Potency (SC27B) was 6.3 nM (active). For the same compound, the Potency (TAB109) was 4 nM (active), the Potency (TAB113) was 6.3 nM (active) and the Potency (TAB165) was 4.5 nM (active). For the same compound, the Potency (W2) was 5.4 nM (active), the Potency (CRL-7250) was 4.2 nM (active) and the Potency (HEK293) was 2.1 nM (active). The Potency (HaCat) was 18.8 nM (active) and the Potency (KB-3-1) was 20.6 nM (active).

With `CC(C)(C(=O)c1cccnc1)c1cccnc1` the Potency (HB3) was “inactive”, the Potency (ICS) was “inactive” and the Potency (JCK) was 10000 nM (active). The Potency (N140) was “inactive”, the Potency (P93_24) was “inactive” and the Potency (P94_40) was “inactive”. The Potency (PAD) was “inactive”, the Potency (PC15) was “inactive” and the Potency (PC26) was “inactive”. The Potency (SC27B) was “inactive”, the Potency (TAB109) was “inactive” and the Potency (TAB113) was “inactive”. For the same compound, the Potency (TAB165) was “inactive”, the Potency (W2) was “inactive” and the max response (CRL-7250) was -2.01%. For the same compound, the outcome (HEK293) was “inactive”, the max response (HaCat) was 3.03% and the max response (KB-3-1) was 11%. For the same compound, the outcome (NIH3T3) was “inactive”.

In the case of `Cc1c(N(C)CS(=O)(=O)O)c(=O)n(-c2ccccc2)n1C`, the Potency (HB3) is reported as “inactive”, the Potency (ICS) is reported as “inactive” and the Potency (JCK) is reported as “inactive”. The Potency (N140) was “inactive”, the Potency (P93_24) was “inactive” and the Potency (P94_40) was “inactive”. For the same compound, the Potency (PAD) was “inactive”, the Potency (PC15) was “inactive” and the Potency (PC26) was “inactive”. The Potency (PC49) was “inactive”, the Potency (SC27B) was “inactive” and the Potency (TAB109) was “inactive”. The Potency (TAB113) was “inactive”, the Potency (TAB165) was “inactive” and the Potency (W2) was “inactive”. For the same compound, the outcome (CRL-7250) was “inactive”, the outcome (HEK293) was “inactive” and the outcome (HaCat) was “inactive”. The max response (KB-3-1) was 16.1% and the outcome (NIH3T3) was “inactive”.

For `NC(CS)C(=O)O` (configuration not stated), the Potency (HB3) was 8910 nM (active), the Potency (ICS) was 2000 nM (active) and the Potency (N140) was 11200 nM (active). The Potency (P93_24) was 10000 nM (active), the Potency (P94_40) was 12600 nM (active) and the Potency (TAB109) was 10000 nM (active). The Potency (TAB113) was 10000 nM (active), the Potency (W2) was 4260 nM (active) and the outcome (CRL-7250) was “inactive”. For the same compound, the max response (HEK293) was -10%, the outcome (HaCat) was “inactive” and the max response (KB-3-1) was -0.484%. It also gave a max response (NIH3T3) of -3.73%.

With `CN(C)CCOc1ccccc1Cc1ccccc1` the Potency (HB3) was “inactive”, the Potency (N140) was 4470 nM (active) and the Potency (PC49) was 2510 nM (active). For the same compound, the Potency (TAB109) was 3160 nM (active), the Potency (W2) was 53.6 nM (active) and the outcome (CRL-7250) was “inactive”. For the same compound, the max response (HEK293) was -12.7%, the outcome (HaCat) was “inactive” and the max response (KB-3-1) was -14.6%. The max response (NIH3T3) was -2.31%.
